Source: PubChem BioAssay
A selection: hits, their analogues and other compounds. The true share with any hit is near 4.1%.
Bead autofluor: flagged as autofluorescent in microsphere protease counterscreen | 360,000 compounds, 3.1% hits | fluorescence intensity (concentration not given with the values) | compound autofluorescence counterscreen, microsphere flow cytometry; hits give high values; in the data active = fluorescence intensity above about 16000; inconclusive = no clear call, values can overlap the other calls
Anthrax LF prot: Bacillus anthracis LF protease inhibitors, primary screen, biochemical, multiplex microsphere, MLPCN library; Lethal factor (Bacillus anthracis), P15917; multiplex microsphere protease cleavage assay; inhibition, % at 10 µM; 360,000 compounds, 0.12% hits; note: plate controls were buffer without enzyme for full effect and enzyme alone for no effect
BoNT F protease: BoNT/F light chain protease inhibitors, primary screen, biochemical, flow cytometry, MLPCN library; 360,000 compounds, 0.22% hits; inhibition, % at 10 µM; Multiplex microsphere protease cleavage assay; in the data active = inhibition above about 35%, passing the limit was not always enough; inconclusive = no clear call, values can overlap the other calls; note: plate controls were buffer without enzyme for full effect and enzyme alone for no effect
VHR inh abs: VHR1 phosphatase inhibitors, primary screen, biochemical, absorbance, uHTS; Dual specificity protein phosphatase 3 (Homo sapiens), P51452; recombinant VHR phosphatase, pNPP absorbance; inhibition, % at 13.3 µM; 290,000 compounds, 0.52% hits; AID 1654, 2009; in the data active = inhibition above about 50%
Target sequence (P51452 whole entry, looked up): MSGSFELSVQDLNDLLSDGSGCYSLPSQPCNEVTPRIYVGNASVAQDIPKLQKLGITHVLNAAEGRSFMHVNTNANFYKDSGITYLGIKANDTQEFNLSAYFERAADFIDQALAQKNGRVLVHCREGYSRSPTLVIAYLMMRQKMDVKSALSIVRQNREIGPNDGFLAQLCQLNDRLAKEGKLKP
MazEF act: activators of E. coli MazEF toxin-antitoxin RNase, primary screen, biochemical, fluorescence, uHTS. Endoribonuclease toxin MazF (Escherichia coli (strain K12)), P0AE70. FAM/BHQ RNA-DNA oligo cleavage fluorescence, 5 h. activation, % at 20 µM. 350,000 compounds, 0.32% hits; in the data active = activation above about 50%
Target sequence (P0AE70 whole entry, looked up): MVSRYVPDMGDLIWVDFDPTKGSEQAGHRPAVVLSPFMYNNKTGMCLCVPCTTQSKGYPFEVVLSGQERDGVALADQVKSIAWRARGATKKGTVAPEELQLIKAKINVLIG
BoNT-A LC inh2: BoNT/A light chain protease inhibitors, primary screen, biochemical, flow cytometry, MLPCN library | Botulinum neurotoxin type A light chain protease (Clostridium botulinum A str. ATCC 3502) | inhibition, % at 10 µM | 360,000 compounds, 0.17% hits | multiplex microsphere protease substrate cleavage; note: plate controls were buffer without enzyme for full effect and enzyme alone for no effect
An asterisk follows results filed as active; ? = inconclusive; nt = no result shown. Cut-off read from the data, not from the text of the source, unless noted: active = inhibition above about 30%; inconclusive = no clear call, values can overlap the other calls; inactive = below that.

SMILES	Bead autofluor	Anthrax LF prot	BoNT F protease	VHR inh abs	MazEF act	BoNT-A LC inh2
C(#Cc1ccccc1)C[N+]1(CC#Cc2ccccc2)CCCCC1	4625	-4	-2	6	57*	-2
Cc1onc(-c2c(F)cccc2Cl)c1C(=O)Oc1ccccc1	4115	-15	0	nt	nt	0
CCC(CC)COC(=O)C(C#N)c1nc2ccccc2nc1N1CCN(CC)CC1 (stereo not drawn)	21646*	10	3	3	-7	7
COc1ccc(CN(Cc2ccc(C(=O)O)cc2)C(=S)Nc2ccc(C)cc2)cc1OC	4310	-4	-2	12	7	0
COc1ccc(S(=O)(=O)N2CCN(C(=O)CC(C)C)CC2)cc1	2951	-4	40*	-2	10	4
O=C(C[C@@H]1C/C=C/CC[C@H](Cc2ccc(F)cc2)C(=O)OCCNC1=O)N[C@H](CO)Cc1ccccc1	4083	2	-7	nt	-2	-1
O=c1ccc(=O)n(CCc2ccccn2)[nH]1	3822	1	12	nt	-5	0
Cc1cnc(NC(=O)c2ccc3ncsc3c2)s1	4416	-4	8	nt	-5	3
CCCn1c(C)nnc1SCC(=O)NC1CCCCC1	6151	0	1	6	0	0
COc1cc(NC(=O)COc2ccccc2)ccc1NC(=O)c1ccco1	3835	-10	-21	27	12	-1
CNc1ccc(Br)cc(C(=O)/C=C/c2ccc(OC)cc2OC)c1=O	9593	14	-11	2	-1	23
CC(C)NC(=O)Cn1c(SCC(=O)N2CCc3ccccc3C2)nc2ccccc21	20580*	-1	-7	24	-1	-3
COC(=O)COc1ccc(S(=O)(=O)Nc2ccc3c(c2)OCCO3)cc1Cl	20964*	-4	5	7	11	5
Cc1c2ccccc2nc2c(F)c(NCCO)c(F)c(F)c12	1980	-6	-37	-9	63*	0
CN(C)c1ccc(NC(=O)c2ccc3nsnc3c2)cc1	22463*	-4	-3	5	2	?
N#CCSc1nnc(-c2ccc(S(=O)(=O)N3CCOCC3)cc2)n1CC1CCCO1 (stereo not drawn)	22267*	-6	-6	19	-15	?
Cc1ccc(C)c(N(C(=O)Cn2nnc(-c3cccs3)n2)C(C(=O)NC2CCCC2)c2ccncc2)c1 (stereo not drawn)	24211*	-4	-4	23	-1	-1
O=C(Nc1ccccn1)c1ccc(Br)s1	3587	3	19	55*	4	-1
COc1ccc(NC(=O)COC(=O)C2CCC2)cc1Cl	6083	7	1	-4	0	0
Cc1ccc(C2=NS(=O)(=O)N(C)C(C(=O)Nc3ccc4c(c3)OCO4)=C2)cc1	5781	-9	-3	25	9	1
O=C1OC(CN(Cc2ccccc2)Cc2ccccc2)CN1N=Cc1ccc([N+](=O)[O-])o1 (stereo not drawn)	2907	-4	-1	nt	-6	0
CC(NC(=O)Cc1ccsc1)c1ccc(F)cc1 (stereo not drawn)	4229	2	3	7	-6	-3
O=C(O)c1ccc(Cn2ccc3ccccc32)o1	4333	-12	?	-10	-31	?
Nc1nnc(CCN2C(=O)CSC2=O)s1	24168*	0	-4	20	-8	-2
CCOc1ccc(Br)cc1S(=O)(=O)N1CC(C)OC(C)C1 (stereo not drawn)	15484	-21	21	-20	-3	12
SMILES	Bead autofluor	Anthrax LF prot	BoNT F protease	VHR inh abs	MazEF act	BoNT-A LC inh2
CC1(C)CC(NC(=O)c2ccc(Cl)c(Cl)c2)CC(C)(C)N1	13239	-27	-156	17	4	-30
COc1ccc(-c2nnc3sc(-c4ccco4)nn23)cc1OC	8184	-6	-16	22	25	0
COCCCNC(=O)CCCN1C(=O)c2cccnc2Sc2ccccc21	3133	-3	-1	-25	3	0
COC(=O)c1ccc(NC(=O)c2ccccc2C(=O)Nc2ccc(C(=O)OC)cc2)cc1	6278	-4	-4	nt	-4	0
CCCCc1cc(=O)oc2c(CN3CCCC3)c(O)ccc12	20462*	0	-4	32	9	-2
COc1ccccc1NC(=O)c1nnn(CC(=O)Nc2ccccc2)c1N	3640	-3	-15	36	10	0
O=C(CSc1nc2cc(Cl)ccc2s1)NCc1ccc2c(c1)OCO2	1885	0	4	2	63*	0
COc1ccc(Cc2nc(-c3ccccc3)no2)cc1	21271*	-2	-4	10	-2	-2
CC1(C)CC(=O)C(C=NCCN2CCN(C(=S)Nc3ccc(F)cc3)CC2)=C(O)C1	16455*	-6	-5	24	-4	?
CCOc1cc(C(=O)NCc2ccc(C)cc2)ccc1OCC(=O)N1CCOCC1	2483	0	1	51*	-5	0
O=C(NCc1ccc2c(c1)OCO2)c1ccc2c(c1)C(=O)N(Cc1cccnc1)C2=O	5797	-8	5	-14	3	0
COc1cc(-n2cnnn2)ccc1S(=O)(=O)N1CCOCC1	22844*	1	-2	2	-2	?
Cc1cc(Oc2nnnn2-c2ccccc2)ccc1Cl	19957*	-2	1	-12	0	?
Cc1ccc2cc(C(c3nnnn3C3CCCC3)N(Cc3ccco3)Cc3cccs3)c(=O)[nH]c2c1 (stereo not drawn)	24754*	-3	-5	22	-22	-2
Cc1c(N=Cc2c(O)n(CCc3ccccc3)c(=O)[nH]c2=O)c(=O)n(-c2ccccc2)n1C	2905	-3	0	-5	8	0
O=C(c1cc(S(=O)(=O)N2CCCCC2)ccc1F)N1CCC2(CC1)OCCO2	12525	0	-1	7	4	0
CC(C)(C)NC(=O)C[C@H]1C[C@H](C(=O)N2CCOCC2)[C@@]2(CCC3CCCC3)c3[nH]c4cc(-c5ccco5)ccc4c3CCN2C1=O	3879	4	-5	nt	2	0
Cc1ccc(S(=O)(=O)NCC(=O)N(CC(=O)NCc2ccco2)Cc2cccs2)cc1	20378*	-2	-3	17	-5	-1
c1ccc2c(c1)nc1n2C2(N3CCOCC3)CCCC2C1N1CCOCC1 (stereo not drawn)	20620*	-2	-4	38	-15	-1
O=C(NCc1ccccn1)C1CCCN(Cc2cnn(-c3ccccc3)c2-n2cccc2)C1 (stereo not drawn)	4117	-1	1	16	-1	0
CC1=C(C(=O)N2CCOCC2)CC(CC(=O)NCCCN(C)C)C(=O)N1Cc1ccc(F)cc1 (stereo not drawn)	5951	-3	6	nt	nt	1
